Screening results deposited in PubChem by National Center for Advancing Translational Sciences (NCATS).
Sm TGR inh: inhibitors of Schistosoma mansoni thioredoxin glutathione reductase; Q962Y6; purified TGR, DTNB reduction, TNB absorbance 405 nm; Potency, µM (series often up to 114 µM), without a hit: at the highest dose activity change, negative = inhibition, most hits filed as inhibitors; actives 3% (n = 360,000); AID 485364; note: nearly all actives have a fitted effect of over 60% in size
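TGR 20 nM + NADPH 100 uM (dispensed conc.), cpd preinc 15 min RT; start with NADPH (500 uM addition) then DTNB (15 mM addition). Kinetic TNB absorbance, 405 nm filter. Four-parameter Hill fit across titration.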
RE007 growth inh: less growth of the S. pombe RE007 Vpr strain; Potency, µM (highest dose often 92.2 µM), for the others: at the top dose activity change, negative = less growth, most hits filed as inhibitors; actives 0.21% (n = 360,000); S. pombe RE007 Vpr strain, BacTiter-Glo ATP luminescence, 24 h; active = well fitted falling curve with a large enough effect; inconclusive = small, poorly fitted or top-dose-only effect; inactive = no such curve, though single readings can be large or run the other way; note: nearly all actives have a fitted effect of over 50% in size
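Fission yeast RE007 carrying one integrated HIV-1 vpr copy, seeded at OD 0.01 in PMG+AL medium with 23 nL pinned compound. Grown 24 h at 30 degrees; viability read by BacTiter-Glo luminescence after 5 min.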
FMDV inh: antivirals against foot and mouth disease virus. Potency, µM (highest dose often 57.9 µM), for inactives: top-dose activity change, negative = inhibition, hits mostly inhibitors. actives 1.2% (n = 410,000). AID 1159524. FMDV antiviral cell-based qHTS; calls by dose curve; tested in HEK293T cells; note: read-out not given here; nearly all actives have a fitted effect of over 45% in size
TbPYK inhibitor: blocks Trypanosoma brucei pyruvate kinase; TbPYK enzyme, Kinase-Glo Plus ATP luminescence, 45 min; Potency, µM (highest dose often 76.8 µM), for the others: at the highest dose activity, negative = inhibition, actives largely listed as inhibitors; actives 0.12% (n = 410,000); AID 624173; note: nearly all actives have a fitted effect of over 50% in size
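Assay buffer: 50 mM TEA pH 7.2, 100 mM KCl, 10 mM MgCl2, 0.05% BSA, 0.01% Tween-20. Pyruvate kinase from T. brucei plus substrate met compound, then ADP (130 uM final). Luminescence was read post 45 min RT.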
* = called active by the depositor; ! = not confirmed by another sample; [ ] = another dose, or the depositor's remark. The list is not random: actives were taken first. Their share in the collection is about 3.7%. Unless noted, calls come from the whole dose curve; as a rule, active = well fitted curve in the direction sought with a large enough effect; inconclusive = small, poorly fitted or top-dose-only effect, or another doubt; inactive = no such curve, though single readings can be large; an effect the other way counts as inactive or inconclusive. % is set by controls: 0 for no effect and ±100 for the full control effect; potency is the fitted concentration of half-maximal effect.

What do the screens show for `O=[N+]([O-])c1ccccc1CN1CCN(S(=O)(=O)c2ccccc2)CC1`?
RE007 growth inh: 18%; FMDV inh: 0%; TbPYK inhibitor: 16%

Results for COC(=O)c1ccccc1NC(=O)Cn1cnc2sc(C)c(S(=O)(=O)N3CCC(C)CC3)c2c1=O ?
Sm TGR inh: 0%; FMDV inh: -12%; TbPYK inhibitor: 2%

How did NS(=O)(=O)c1ccc(NC2=CC(c3ccc([N+](=O)[O-])cc3)N(c3ccc(S(N)(=O)=O)cc3)C2=O)cc1 (stereo not drawn) do in these assays?
Sm TGR inh: 18µM*; RE007 growth inh: 16%; FMDV inh: -17%; TbPYK inhibitor: -1%

What do the screens show for `Cc1ccccc1N1C(=O)NC(=O)/C(=C\c2cc(Br)c(N3CCOCC3)o2)C1=O`?
Sm TGR inh: inconclusive; RE007 growth inh: 4%; FMDV inh: 16µM*; TbPYK inhibitor: -4%

Results for COc1ccccc1N=c1scc(-c2ccc(S(=O)(=O)N3CCCC3)cc2)n1C ?
Sm TGR inh: -21%; FMDV inh: 2.8µM*; TbPYK inhibitor: -4%

How did CCN(CC)c1ccc2c(C)c(Cl)c(=O)oc2c1 do in these assays?
Sm TGR inh: 11%; RE007 growth inh: -2%; FMDV inh: 2%; TbPYK inhibitor: -3%

What do the screens show for `CNC(=O)c1ccc(-c2cc3onc(-c4ccccc4)c3c(=O)n2C)cc1`?
RE007 growth inh: 19%; FMDV inh: -5%; TbPYK inhibitor: 6%

Results for COCC(C)OC(=O)/C(C#N)=C\c1coc2ccc(C)cc2c1=O (stereo not drawn) ?
Sm TGR inh: 18µM*; RE007 growth inh: -4%; FMDV inh: inconclusive; TbPYK inhibitor: inconclusive

Results for O=C(Nc1ccc(F)cc1)c1ccc(Cn2nc(N3CCN(c4ccccc4)CC3)ccc2=O)o1 ?
Sm TGR inh: 23%; FMDV inh: inconclusive; TbPYK inhibitor: -9%

What do the screens show for `CC(=O)c1ccc(C(=O)NCc2nc(-c3ccccc3NC(=O)c3cc(C)oc3C)oc2C)cc1`?
FMDV inh: 10%

How did COc1ccc(CCCc2nnc(SCC(=O)Nc3cccc(C)c3)o2)cc1C do in these assays?
Sm TGR inh: 1%; FMDV inh: -24%; TbPYK inhibitor: 1%

Results for CN(C)S(=O)(=O)c1cccc(NC(=O)COC(=O)c2ccc([N+](=O)[O-])o2)c1 ?
Sm TGR inh: 32µM*; RE007 growth inh: -7%; FMDV inh: -5%; TbPYK inhibitor: 0%

Results for OC1(c2cccnc2)CCN(Cc2ccc3c(c2)CN(Cc2cccc(F)c2F)CCO3)CC1 ?
FMDV inh: -13%

How did O=C1C(Cl)=C(NC(=O)c2ccccc2)C(=O)C(Cl)=C1NC(=O)c1ccccc1 do in these assays?
Sm TGR inh: inconclusive; RE007 growth inh: 3%; FMDV inh: 28µM*; TbPYK inhibitor: inconclusive

How did CC(C)C(=O)OC1=CN(Cc2ccccc2)S(=O)(=O)c2ccccc21 do in these assays?
Sm TGR inh: 5%; FMDV inh: 9%; TbPYK inhibitor: -3%

How did Cc1oc(-c2ccccc2F)nc1CS(=O)CC(=O)N1CCC2(CC1)OCCO2 (stereo not drawn) do in these assays?
Sm TGR inh: 28µM*; RE007 growth inh: 11%[3.69 µM]; FMDV inh: 6%

What do the screens show for `CCc1[nH]nc2c1C(c1cccnc1)C(C#N)=C(N)O2` (stereo not drawn)?
Sm TGR inh: -7%; RE007 growth inh: 3%; FMDV inh: 35%; TbPYK inhibitor: -2%

Results for CCN(CC)S(=O)(=O)c1ccc(Cl)c(NC(=O)COC(=O)c2ccc([N+](=O)[O-])o2)c1 ?
Sm TGR inh: 6.3µM*; RE007 growth inh: 22%; FMDV inh: -1%; TbPYK inhibitor: 31%

What do the screens show for `COc1cc(=O)n2c(c1C(=O)N(C)Cc1cscn1)CCN(Cc1c(C)[nH]c3ccccc13)CC2`?
FMDV inh: -6%

Results for COc1cccc(OCc2cc(/C=N/Nc3ccc(C(=O)O)cc3)ccc2OC)c1 ?
Sm TGR inh: -23%; RE007 growth inh: -6%; FMDV inh: 0.89µM*; TbPYK inhibitor: -11%

What do the screens show for `C[c-]1[c-](C)[c-](C)[c-](C)[c-]1C.[Fe].c1cc2nccc(N3CCCC3)[c-]2c1` (stereo not drawn)?
Sm TGR inh: 3.2µM*!; RE007 growth inh: -16%; FMDV inh: 0%; TbPYK inhibitor: -16%

What do the screens show for `COc1cc(=O)n2c(c1C(=O)N(C)Cc1nonc1C)CCN(Cc1c(F)cccc1F)CC2`?
FMDV inh: -3%
